The text below walks through data of PubChem BioAssay AID743025 (Vanderbilt Specialized Chemistry Center, 2013).

Unmarked numbers belong to inactive results.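 How the source made its calls: active means IC50 below 10 µM at human M5 in a calcium flux test, acting as a negative modulator; inactive means the rest.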

For this experiment, the target named is Muscarinic acetylcholine receptor M5 (Homo sapiens) (UniProt P08912). The experiment in a line: inhibition of ACh-evoked M5 calcium signal – cell-based, single concentration, human M5 (AID 743025). Conditions: CHO-K1 hM5, ACh EC80 calcium flux, Fluo-4; at 10 µM; active compounds read low.
Chain of Muscarinic acetylcholine receptor M5 (Homo sapiens) (P08912 whole entry, looked up): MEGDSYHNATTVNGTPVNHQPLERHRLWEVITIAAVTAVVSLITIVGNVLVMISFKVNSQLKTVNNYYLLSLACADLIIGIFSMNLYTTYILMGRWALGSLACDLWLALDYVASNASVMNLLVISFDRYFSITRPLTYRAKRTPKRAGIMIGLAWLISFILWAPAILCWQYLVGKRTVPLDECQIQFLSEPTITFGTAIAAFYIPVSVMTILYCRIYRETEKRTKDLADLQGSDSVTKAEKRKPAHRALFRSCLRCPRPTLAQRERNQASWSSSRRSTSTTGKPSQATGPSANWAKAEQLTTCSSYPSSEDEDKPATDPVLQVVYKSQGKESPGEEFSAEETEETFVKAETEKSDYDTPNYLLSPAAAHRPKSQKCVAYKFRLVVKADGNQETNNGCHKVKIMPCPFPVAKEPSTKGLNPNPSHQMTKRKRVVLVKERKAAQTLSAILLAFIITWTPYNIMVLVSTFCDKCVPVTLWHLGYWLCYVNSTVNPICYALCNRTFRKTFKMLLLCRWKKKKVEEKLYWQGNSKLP

On to `O=C1c2ncccc2C2(c3ccccc3)NCCN12` (configuration not stated), for which the activity remaining is 67.2%.

Consider `O=C1c2ccccc2C2(c3ccc(Cl)cc3)NCCN12` (configuration not stated), for which the activity remaining was 78.7%.
